PubChem BioAssay (NCI)
About 79,000 compounds went through this panel and 15% of them were active in at least one assay; those are over-represented in the sample as a whole. The source made the active and inactive calls. Rule as the data show it: active = growth inhibition above about 70%; inactive = the rest.

How the values were obtained:
[1] = NCI Yeast Anticancer Drug Screen. Data for the rad52 strain (AID 147);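 also: 0% = growth of vehicle-treated control cultures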; conditions: S. cerevisiae rad52 mutant growth inhibition, stronger effect = higher value
Summary of the method: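 Inhibition of yeast growth, referenced to vehicle controls, was the measured output for a strain with defective DNA damage repair.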

[2] = NCI Yeast Anticancer Drug Screen. Data for the wt1 strain (AID 149);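 also: 0% = growth of vehicle-treated wt1 cultures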; conditions: S. cerevisiae wt1 strain (SPY 50644) growth inhibition, stronger effect = higher value
Summary of the method: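 Using yeast strain wt1, compound-induced growth inhibition was determined against vehicle-treated cultures.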

[3] = NCI Yeast Anticancer Drug Screen. Data for the rad50EPP+ strain (AID 151);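 also: 0% = growth of vehicle-treated control cultures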; conditions: S. cerevisiae rad50 mutant strain, stronger effect = higher value
Summary of the method: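 Genetically defined yeast (rad50EPP+, DNA damage repair alteration) is grown with compound, and inhibition of growth is expressed relative to vehicle-treated controls.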

[4] = NCI Yeast Anticancer Drug Screen. Data for the mgt1 strain (AID 153); conditions: S. cerevisiae mgt1 mutant growth inhibition, stronger effect = higher value
Summary of the method: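 In the mgt1 strain, test compounds were added and growth inhibition was determined relative to vehicle-treated controls.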

[5] = NCI Yeast Anticancer Drug Screen. Data for the rad50 strain (AID 155);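 also: 0% = growth of vehicle-only cultures of the same strain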; conditions: S. cerevisiae rad50 strain growth inhibition, stronger effect = higher value
Summary of the method: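 Relative growth inhibition (compound vs vehicle) was measured in yeast with a defined repair-gene alteration.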

[6] = NCI Yeast Anticancer Drug Screen. Data for the mec2-1 strain (AID 157); conditions: S. cerevisiae mec2-1 strain, stronger effect = higher value
Summary of the method: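 Each compound was tested on mec2-1 yeast, a strain altered in DNA damage repair or cell cycle control. Growth inhibition is reported relative to vehicle.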

[7] = NCI Yeast Anticancer Drug Screen. Data for the rad14 strain (AID 159);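 also: 0% = growth of vehicle-treated control cultures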; conditions: S. cerevisiae rad14 strain growth inhibition, stronger effect = higher value
Summary of the method: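 Screen for anticancer potential: a yeast strain altered in DNA damage repair is grown with compound, and reduced growth is quantified against vehicle controls.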

[8] = NCI Yeast Anticancer Drug Screen. Data for the sgs1 mgt1 strain (AID 161);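 also: 0% = growth of cultures given vehicle only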; conditions: S. cerevisiae sgs1 mgt1 strain, stronger effect = higher value
Summary of the method: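 Read-out: growth inhibition vs vehicle controls. Cells: mutant yeast strain deficient in DNA damage repair.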

[9] = NCI Yeast Anticancer Drug Screen. Data for the cln2 rad14 strain (AID 165);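 also: 0% = growth equal to vehicle treated cultures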; conditions: S. cerevisiae cln2 rad14 strain, stronger effect = higher value
Summary of the method: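 Test compounds were added to cln2 rad14 yeast cultures; inhibition of growth was then determined by comparison with vehicle treatment.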

[10] = NCI Yeast Anticancer Drug Screen. Data for the bub3 strain (AID 167); conditions: S. cerevisiae bub3 mutant strain, stronger effect = higher value
Summary of the method: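 Screening used yeast with an engineered genetic alteration affecting cell cycle control. Compound-exposed cultures were compared with vehicle cultures, and reduced growth was taken as inhibition.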

[11] = NCI Yeast Anticancer Drug Screen. Data for the wt2 strain (AID 169);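 also: 0% = growth of vehicle-treated yeast cultures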; conditions: S. cerevisiae wt2 strain growth inhibition, stronger effect = higher value
Summary of the method: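 The panel's yeast strains carry defined changes in DNA repair or cell cycle genes. Each strain is grown with compound, and growth loss is scored relative to vehicle.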

[12] = NCI Yeast Anticancer Drug Screen. Data for the mlh1 strain (AID 171);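 also: 0% = growth of vehicle-treated control cultures of the same strain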; conditions: S. cerevisiae mlh1 strain growth inhibition, stronger effect = higher value
Summary of the method: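 Inhibition values reflect reduced yeast growth in the presence of compound, referenced to vehicle controls, using a strain chosen for its alteration in DNA repair or cell cycle control.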

[13] = NCI Yeast Anticancer Drug Screen. Data for the sgs1 strain (AID 173);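 also: 0% = growth of vehicle-only control cultures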; conditions: S. cerevisiae sgs1 mutant, stronger effect = higher value
Summary of the method: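 Vehicle-treated cultures served as reference for growth inhibition of a yeast strain altered in DNA damage repair or cell cycle control after compound exposure.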

[14] = NCI Yeast Anticancer Drug Screen. Data for the mlh1 rad18 strain (AID 175); conditions: S. cerevisiae mlh1 rad18 strain growth inhibition, stronger effect = higher value
Summary of the method: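 Inhibition values reflect reduced growth of mutant yeast versus vehicle-treated controls following compound exposure; the mutations affect DNA damage repair.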

[15] = NCI Yeast Anticancer Drug Screen. Data for the rad18 strain (AID 177); conditions: S. cerevisiae rad18 mutant growth inhibition, stronger effect = higher value
Summary of the method: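 Steps: expose repair-mutant yeast to compound; measure growth; express as inhibition relative to vehicle control.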

[16] = at 5.0 µM (retest, dose inferred, filed as 0.5)
[17] = at 50.0 µM (retest, dose inferred, filed as 5.0)

Measured: growth inhibition

N#CSCC1COc2ccccc2O1 (stereo not drawn)
active: [1]; at 33.0 µM 72% | [1]; at 100.0 µM 98% | [2]; at 100.0 µM 97% | [3]; at 33.0 µM 83% | [3]; at 100.0 µM 97% | [4]; at 100.0 µM 97% | [5]; at 33.0 µM 86% | [5]; [17] 89% | [5]; at 50.0 µM 88.4% | [5]; at 100.0 µM 98% | [6]; at 33.0 µM 87% | [6]; [17] 91% | [6]; at 50.0 µM 90.8% | [6]; at 100.0 µM 97% | [7]; at 100.0 µM 98% | [8]; at 50.0 µM 90.6% | [9]; [17] 85% | [9]; at 50.0 µM 85.3% | [10]; at 33.0 µM 87% | [10]; [17] 94% | [10]; at 50.0 µM 90.9% | [10]; at 100.0 µM 98% | [11]; at 100.0 µM 96% | [12]; at 33.0 µM 77% | [12]; at 100.0 µM 97% | [13]; at 33.0 µM 73% | [13]; at 100.0 µM 97% | [14]; [17] 94% | [14]; at 50.0 µM 88.2% | [15]; at 33.0 µM 91% | [15]; at 100.0 µM 98%
inactive: [1]; at 1.2 µM -43% | [1]; at 3.7 µM -47% | [1]; at 11.0 µM -26% | [2]; at 1.2 µM -49% | [2]; at 3.7 µM -49% | [2]; at 11.0 µM -28% | [2]; at 33.0 µM 54% | [3]; at 1.2 µM -28% | [3]; at 3.7 µM -18% | [3]; at 11.0 µM -5% | [4]; at 1.2 µM -25% | [4]; at 3.7 µM -23% | [4]; at 11.0 µM -9% | [4]; at 33.0 µM 68% | [5]; at 1.2 µM -1% | [5]; at 3.7 µM 1% | [5]; [16] -5% | [5]; at 11.0 µM 8% | [6]; at 1.2 µM -21% | [6]; at 3.7 µM -33% | [6]; [16] -27% | [6]; at 11.0 µM -5% | [7]; at 1.2 µM -20% | [7]; at 3.7 µM -12% | [7]; at 11.0 µM -16% | [7]; at 33.0 µM 20% | [8]; [16] -25% | [8]; [17] 26% | [9]; [16] -6% | [10]; at 1.2 µM -33% | [10]; at 3.7 µM -11% | [10]; [16] 8% | [10]; at 11.0 µM -16% | [11]; at 1.2 µM -50% | [11]; at 3.7 µM -51% | [11]; at 11.0 µM -24% | [11]; at 33.0 µM 58% | [12]; at 1.2 µM -51% | [12]; at 3.7 µM -37% | [12]; at 11.0 µM -27% | [13]; at 1.2 µM -46% | [13]; at 3.7 µM -42% | [13]; at 11.0 µM -8% | [14]; [16] 5% | [15]; at 1.2 µM -21% | [15]; at 3.7 µM -22% | [15]; at 11.0 µM 17%
